tim10-1 inh: growth inhibitors of tim10-1 mutant yeast; S. cerevisiae tim10-1 ts strain growth, BacTiter-Glo, 24 h; inhibition, % at 20 µM; hit rate 2.2% among 330,000;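 active = inhibition of at least 40%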;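 note: mutant grown at 25 °C; 0% = DMSO wells with yeast and 100% = wells holding no yeast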
TIM10 inh: inhibits growth of TIM10 yeast strain | S. cerevisiae TIM10 strain growth, BacTiter-Glo luminescence, 24 h | inhibition, % at 10 µM | hit rate 1.4% among 330,000;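 active = inhibition of 40% or more at the single tested concentration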;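 note: wild-type TIM10 isogenic control strain grown at permissive 25 °C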
SKKanGAS inh: inhibitors of SKKanGAS S. pyogenes growth in kanamycin (SK-promoter or general growth effect). BacTiter-Glo, 6 h. inhibition, % at 7.5 µM. hit rate 1.3% among 300,000;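 active = mean replicate score, as percent of positive control median, at least 50; inconclusive = mean below 50 but one replicate at or above 50; inactive = mean and every replicate below 50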;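 note: strain carries kanamycin resistance gene driven by streptokinase promoter and grows in 40 µg/ml kanamycin; loss of luminescence reflects streptokinase promoter inhibition or plain growth inhibition; 0% = median of DMSO wells and 100% = positive control at its reference dose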
PfHsp90 set2: reduces growth (ATP signal) of yeast expressing P. falciparum Hsp90 | hit rate 0.32% among 310,000 | S. cerevisiae expressing PfHsp90, BacTiter-Glo ATP, 48 h; yeast lacking PDR1 and PDR3 efflux regulators | inhibition, % at 9.4 µM;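 active = every replicate shows inhibition above about 80%, whatever the replicate mean, limit read from the data; inconclusive = mean inhibition reaches the set limit but some replicate falls short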;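 note: 0% = DMSO neutral controls and 100% = 20 µM radicicol positive controls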
tim23-1 inh: growth inhibitors of tim23-1 mutant yeast; S. cerevisiae tim23-1 growth, BacTiter-Glo luminescence, 24 h; inhibition, % at 20 µM; hit rate 1.3% among 330,000;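 active = growth inhibition of the mutant yeast at or above 50%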;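 note: temperature-sensitive mutant grown at 25 °C; plate controls were DMSO-treated mutant yeast for no effect and medium wells lacking yeast for full effect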
tim10-1 confirm: confirmation of tim10-1 mutant yeast growth inhibitors | shares compounds with tim10-1 inh | S. cerevisiae tim10-1 ts strain growth, BacTiter-Glo, 24 h | inhibition, % at 20 µM | hit rate 56% among 7,400 | AID 463213;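 active = inhibition of yeast growth at or above a set limit in either of two repeat tests at 20 µM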;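 note: tim10-1 mutant grown at permissive 25 °C to find synthetic lethal compounds; 0% = DMSO yeast wells and 100% = medium wells without yeast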
tim10 confirm: TIM10 yeast growth inhibition, confirmed. hit rate 63% among 4,600. S. cerevisiae tim10 strain growth, BacTiter-Glo luminescence, 24 h. inhibition, % at 10 µM. shares compounds with TIM10 inh. AID 463215;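 active = inhibition of yeast growth at or above a set limit in either of two replicates at 10 µM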;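 note: this counterscreen used the strain with wild-type TIM10; 0% = yeast with DMSO and 100% = medium wells lacking yeast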
tim23-1 conf: tim23-1 yeast growth inhibition, confirmed | hit rate 83% among 4,400 | inhibition, % at 20 µM | S. cerevisiae tim23-1 growth, BacTiter-Glo luminescence, 24 h | shares compounds with tim23-1 inh;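 active = inhibition above about 39% in either of two replicate wells at 20 µM, limit read from the data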;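 note: temperature-sensitive tim23-1 mutant grown at 25 °C; 0% = DMSO wells with yeast and 100% = medium wells without yeast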
Active calls of the source: *; ? = inconclusive; nt = not tested or not shown. Shown are actives, neighbours in structure and some others; about 4.4% of the full set was active somewhere.

SMILES	tim10-1 inh	TIM10 inh	SKKanGAS inh	PfHsp90 set2	tim23-1 inh	tim10-1 confirm	tim10 confirm	others
COCCNC(=O)c1c(N)n(CCC(C)C)c2nc3ccccc3nc12	48*	42*	17	-44	44	26	19
Cc1nn(CCC#N)c2c1P(=S)(N1CCCC1)OC(c1ccc(F)cc1)=N2 (centres undefined)	43*	37	0	17	44	33*	nt
COC(=O)C1=C(c2cccc(OCc3ccccc3)c2)C[C@@H]2CC[C@H]1N2C(=O)NCCOc1ccccc1	10	17	nt	-5	25	nt	nt
COC(=O)C1=C(c2ccc(F)cc2OCc2ccccc2)C[C@@H]2CC[C@H]1N2C(=O)NCc1ccccc1Br	14	12	nt	2	24	nt	nt
COCCCn1c(-c2ccc(OC)cc2)cc(C(=O)NC2CCCCCCC2)c1C	54*	41*	10	-36	39	42*	-21
Cc1cccc(OP(=O)(Nc2cccnc2)Oc2cccc(C)c2)c1	11	20	-1	-22	18	nt	nt
Cn1c(O)c(/C=N/NC(=O)c2ccncc2)c(=O)[nH]c1=S	5	12	1	nt	6	nt	nt
Cc1c(CCN)ccc2c1[nH]c1ccccc12	41*	19	16	6	26	15	nt
Cc1cc(C)cc(NC(=O)CCNC(=O)N2C[C@H]3C[C@@H](C2)c2cccc(=O)n2C3)c1	-21	3	-2	5	-5	nt	nt
C=C1C(=O)O[C@H]2C[C@@H](C)[C@@H]3C=CC(=O)[C@@]3(C)C[C@H]12	48*	46*	-4	nt	42	47*	51*
O=C1c2ccccc2C(=O)N1Cc1nc2ccccc2c(=O)n1-c1ccc(Br)cn1	59*	57*	8	-1	69*	55*	59*	tim23-1 conf=58*
COC(=O)C(O)(c1ccc(NC(=S)NC(=O)c2ccccc2)cc1)C(F)(F)F (centres undefined)	41*	46*	-2	nt	48	27	33*
COc1ccc(CC2C(=O)NC(C)C(=O)N(C)C3C(=O)N(C)C(Cc4ccc(O)c(c4)Oc4ccc(cc4)C3O)C(=O)NC(C)C(=O)NC(C)C(=O)N2C)cc1 (centres undefined)	nt	nt	nt	-16	nt	nt	nt
Nc1ccc(Cc2ccc(N)cc2)cc1	nt	nt	nt	14	nt	nt	nt
CN(C)c1ccc(C(=O)c2ccc(N(C)C)cc2)cc1	40*	48*	-8	-3	40	20	21
Cc1ccc(C[n+]2c(-c3ccc(C)cc3)cc(-c3ccc(C)cc3)cc2-c2ccc(C)cc2)cc1	50*	58*	106*	?	56*	43*	50*	tim23-1 conf=60*
COc1ccc(OC)c(N2C(=O)NC(=O)/C(=C/c3ccc([N+](=O)[O-])s3)C2=O)c1	72*	89*	-1	105*	32	70*	35*
CCCCCn1c(=O)c(C(=O)Nc2cc(C)ccn2)c(O)c2ccccc21	-26	-15	3	-7	12	nt	nt
COc1cc2c(cc1OC)CN(c1ccc([N+](=O)[O-])c(C(F)(F)F)c1)CC2	60*	54*	0	-8	41	55*	-12
CC1(C)NC(=S)C(C)(C)N1N=O	nt	nt	nt	13	nt	nt	nt
COC(=O)C1CN(C#N)N(c2ccc(Cl)cc2)C12c1ccccc1-c1ccccc12 (centres undefined)	58*	37	67*	96*	40	42*	nt
Cc1ccc(CN2CCCN(Cc3ccc(Cl)cc3)S2(=O)=O)cc1	7	1	23	4	7	nt	nt
CC1COC2N=C(N[N+](=O)[O-])NC2O1 (centres undefined)	2	-2	-1	22	11	nt	nt
C[C@]12CC[C@H](O)CC1=CC(=O)C1C2CC[C@]2(C)C(=O)CCC12 (some centres undefined)	-3	-7	nt	-21	-2	nt	nt
O=[N+]([O-])c1ccc(Cl)c([N+](=O)[O-])c1	45*	26	nt	-9	44	39*	nt
SMILES	tim10-1 inh	TIM10 inh	SKKanGAS inh	PfHsp90 set2	tim23-1 inh	tim10-1 confirm	tim10 confirm	others
O=C1C(=O)c2ccccc2-c2ccccc21	85*	92*	86*	?	77*	85*	98*	tim23-1 conf=77*
CCCNC(=O)N1[C@H]2CC[C@@H]1C(C(=O)OC)=C(c1cccc(C#N)c1)C2	-16	1	nt	13	2	nt	nt
CN1CC(C(=O)c2cccc(C(F)(F)F)c2)C(c2ccc(Cl)cc2)C1 (centres undefined)	41*	8	8	-26	18	28	nt
Oc1ccccc1Cl	-12	6	nt	21	-1	nt	nt
O=C1/C(=C/c2cccc([N+](=O)[O-])c2)N2CCC1CC2	7	16	-2	32	27	nt	nt
CC1(c2ccc(Cl)cc2Cl)OCC(Cn2cncn2)O1 (centres undefined)	4	14	-5	-2	5	nt	nt
O=C1/C(=C/c2cc([N+](=O)[O-])ccc2Cl)N2CCC1CC2	48*	25	4	10	49	35*	nt
CCC(=O)Nc1ccccc1	7	0	-6	16	12	nt	nt
CN1C(=O)C(Cc2nc3ccccc3c(=O)n2-c2ccccc2)c2ccccc21 (centres undefined)	43*	52*	-1	-2	36	37*	39*
Cc1ccccc1NC1(C#N)CCCCC1	-15	-2	3	-27	-1	nt	nt
CC(C)=CCc1c(O)cc2c(c1O)C(=O)CC(c1ccc(O)cc1)O2 (centres undefined)	54*	46*	50*	59	60*	35*	57*	tim23-1 conf=59*
O=C(C(=O)N1CCOCC1)c1cn(Cc2c(F)cccc2Cl)c2ccccc12	9	2	2	0	-18	nt	nt
COC(=O)c1c(C)[nH]c(C(=O)C(C)[N+]23CCN(CC2)CC3)c1C (centres undefined)	9	1	-4	-29	2	nt	nt
Cc1cc(OC(=O)N(C)C)nc(-c2ccc(C)c(Cl)c2)n1	17	-4	-2	0	15	nt	nt
CCOC(=O)C(O)(c1ccc(N(C)C(=O)c2ccc(Cl)c(Cl)c2)cc1)C(F)(F)F (centres undefined)	13	-16	12	-18	13	nt	nt
Oc1c(Br)c(Br)c(Br)c(Br)c1Br	52*	49*	nt	-31	66*	65*	44*	tim23-1 conf=58*
Oc1ccccc1-[n+]1c(-c2ccccc2)cc(-c2ccccc2)cc1-c1ccccc1	4	8	-4	15	11	nt	nt
